Among the data in ChEMBL document CHEMBL2218924, “A broad activity screen in support of a chemogenomic map for kinase signalling research and drug discovery” (Biochem J, 2013) are residual activity values, retold here.

For test [1], the target named is T1, Serine/threonine-protein kinase 17A (Homo sapiens) (UniProt Q9UEE5).
T1 sequence (whole entry): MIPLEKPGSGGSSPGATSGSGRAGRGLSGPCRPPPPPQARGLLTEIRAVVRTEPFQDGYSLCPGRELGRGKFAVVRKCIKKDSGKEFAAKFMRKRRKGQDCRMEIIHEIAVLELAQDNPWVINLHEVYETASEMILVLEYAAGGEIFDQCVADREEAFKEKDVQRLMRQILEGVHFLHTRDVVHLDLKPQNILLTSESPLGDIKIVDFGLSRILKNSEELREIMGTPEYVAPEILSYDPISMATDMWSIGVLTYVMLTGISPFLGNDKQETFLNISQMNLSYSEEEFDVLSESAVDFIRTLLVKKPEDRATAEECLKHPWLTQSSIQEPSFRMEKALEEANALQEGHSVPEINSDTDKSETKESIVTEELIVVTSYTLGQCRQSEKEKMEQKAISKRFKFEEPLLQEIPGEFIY
Particulars: at 10 µM.

Test [2] concerns the target T2, Dual specificity tyrosine-phosphorylation-regulated kinase 2 (Homo sapiens) (UniProt Q92630).
T2 sequence (whole entry): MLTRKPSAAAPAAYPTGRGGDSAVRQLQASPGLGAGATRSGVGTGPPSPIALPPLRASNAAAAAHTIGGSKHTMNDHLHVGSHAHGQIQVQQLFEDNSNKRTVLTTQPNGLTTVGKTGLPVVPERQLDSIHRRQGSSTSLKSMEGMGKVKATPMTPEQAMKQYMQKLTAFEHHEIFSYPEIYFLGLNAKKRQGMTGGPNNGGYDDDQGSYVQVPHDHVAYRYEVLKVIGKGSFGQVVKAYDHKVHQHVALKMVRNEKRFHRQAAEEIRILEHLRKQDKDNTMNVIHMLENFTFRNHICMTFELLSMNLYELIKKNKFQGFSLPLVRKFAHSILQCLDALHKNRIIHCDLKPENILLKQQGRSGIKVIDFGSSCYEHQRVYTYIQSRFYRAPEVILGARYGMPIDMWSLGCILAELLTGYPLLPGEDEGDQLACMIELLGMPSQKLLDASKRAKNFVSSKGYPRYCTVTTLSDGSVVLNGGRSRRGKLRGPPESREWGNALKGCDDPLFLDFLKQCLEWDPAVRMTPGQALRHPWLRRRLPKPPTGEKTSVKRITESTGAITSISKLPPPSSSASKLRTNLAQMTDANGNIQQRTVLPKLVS
Particulars: at 1 µM.

Test [3] addresses T2, Dual specificity tyrosine-phosphorylation-regulated kinase 2 (Homo sapiens). To be noted: at 10 µM.
For test [4], the target named is T3, Ephrin type-A receptor 1 (Homo sapiens) (UniProt P21709).
T3 sequence (whole entry): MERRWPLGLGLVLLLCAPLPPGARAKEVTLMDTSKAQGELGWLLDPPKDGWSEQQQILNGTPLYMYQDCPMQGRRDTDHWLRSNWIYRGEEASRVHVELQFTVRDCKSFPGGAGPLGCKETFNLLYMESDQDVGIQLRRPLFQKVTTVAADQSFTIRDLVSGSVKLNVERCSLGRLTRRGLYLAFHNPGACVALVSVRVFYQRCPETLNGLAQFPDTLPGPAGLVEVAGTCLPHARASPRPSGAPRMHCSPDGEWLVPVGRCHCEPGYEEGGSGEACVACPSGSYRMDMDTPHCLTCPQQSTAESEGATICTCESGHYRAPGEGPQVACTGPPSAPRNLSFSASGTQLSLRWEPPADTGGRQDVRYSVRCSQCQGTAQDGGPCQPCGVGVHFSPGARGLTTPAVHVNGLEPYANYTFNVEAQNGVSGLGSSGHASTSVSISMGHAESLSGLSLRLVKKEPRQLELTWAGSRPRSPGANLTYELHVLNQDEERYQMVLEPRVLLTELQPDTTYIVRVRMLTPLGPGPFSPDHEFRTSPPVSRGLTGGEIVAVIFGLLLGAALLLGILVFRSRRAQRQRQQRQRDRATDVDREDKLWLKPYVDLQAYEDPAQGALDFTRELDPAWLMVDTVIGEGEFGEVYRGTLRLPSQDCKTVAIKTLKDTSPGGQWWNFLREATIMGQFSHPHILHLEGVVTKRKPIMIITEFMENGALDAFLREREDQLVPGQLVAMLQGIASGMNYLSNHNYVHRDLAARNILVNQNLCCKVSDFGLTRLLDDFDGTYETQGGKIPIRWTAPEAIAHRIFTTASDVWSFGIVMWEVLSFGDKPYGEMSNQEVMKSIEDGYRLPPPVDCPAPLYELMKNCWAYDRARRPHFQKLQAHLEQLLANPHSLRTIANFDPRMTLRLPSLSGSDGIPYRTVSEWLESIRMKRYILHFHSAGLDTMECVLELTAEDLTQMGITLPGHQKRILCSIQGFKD
To be noted: at 1 µM.

Test [5] has as its target T3, Ephrin type-A receptor 1 (Homo sapiens). To be noted: at 10 µM.
Test [6] deals with Ephrin type-A receptor 2 (Homo sapiens) (UniProt P29317). Particulars: at 1 µM.
The target is the same in test [7]. Particulars: at 10 µM.
The target of test [8] is T4, Ephrin type-A receptor 3 (Homo sapiens) (UniProt P29320).
T4 sequence (whole entry): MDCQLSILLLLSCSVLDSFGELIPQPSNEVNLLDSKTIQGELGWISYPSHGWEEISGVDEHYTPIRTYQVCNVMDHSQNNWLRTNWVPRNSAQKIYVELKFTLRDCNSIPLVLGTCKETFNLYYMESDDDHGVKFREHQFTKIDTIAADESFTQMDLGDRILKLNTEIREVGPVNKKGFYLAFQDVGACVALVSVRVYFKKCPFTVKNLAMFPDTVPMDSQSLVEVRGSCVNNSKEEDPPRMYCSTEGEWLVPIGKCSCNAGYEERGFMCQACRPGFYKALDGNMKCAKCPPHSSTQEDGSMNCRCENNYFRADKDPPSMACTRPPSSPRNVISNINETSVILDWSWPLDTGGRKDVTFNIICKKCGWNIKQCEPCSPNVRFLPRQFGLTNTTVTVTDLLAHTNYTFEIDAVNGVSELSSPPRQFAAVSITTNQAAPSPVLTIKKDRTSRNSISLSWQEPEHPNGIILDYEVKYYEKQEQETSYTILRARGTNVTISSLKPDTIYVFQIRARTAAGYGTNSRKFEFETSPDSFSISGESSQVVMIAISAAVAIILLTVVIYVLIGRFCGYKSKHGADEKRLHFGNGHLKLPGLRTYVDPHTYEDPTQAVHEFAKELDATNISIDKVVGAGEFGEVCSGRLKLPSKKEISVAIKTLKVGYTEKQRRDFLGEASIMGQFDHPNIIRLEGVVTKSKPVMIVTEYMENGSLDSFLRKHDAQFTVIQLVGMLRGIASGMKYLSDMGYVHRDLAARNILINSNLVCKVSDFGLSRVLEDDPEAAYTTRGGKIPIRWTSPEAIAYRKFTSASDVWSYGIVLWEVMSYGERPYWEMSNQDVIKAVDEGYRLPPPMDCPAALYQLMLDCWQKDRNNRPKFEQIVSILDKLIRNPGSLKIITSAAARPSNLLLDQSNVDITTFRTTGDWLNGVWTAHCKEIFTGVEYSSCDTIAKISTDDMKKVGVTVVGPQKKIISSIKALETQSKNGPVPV
Particulars: at 1 µM.

In test [9] the target is T4, Ephrin type-A receptor 3 (Homo sapiens). Particulars: at 10 µM.
Test [10] deals with Ephrin type-A receptor 4 (Homo sapiens) (UniProt P54764). To be noted: at 1 µM.
The target is the same in test [11]. Particulars: at 10 µM.
The target of test [12] is Ephrin type-A receptor 5 (Homo sapiens) (UniProt P54756). To be noted: at 1 µM.
For test [13] the target is unchanged. To be noted: at 10 µM.
The target in test [14] is Ephrin type-A receptor 7 (Homo sapiens) (UniProt Q15375). To be noted: at 1 µM.
For test [15] the target is unchanged. Particulars: at 10 µM.
The target in test [16] is T5, Ephrin type-A receptor 8 (Homo sapiens) (UniProt P29322).
T5 sequence (whole entry): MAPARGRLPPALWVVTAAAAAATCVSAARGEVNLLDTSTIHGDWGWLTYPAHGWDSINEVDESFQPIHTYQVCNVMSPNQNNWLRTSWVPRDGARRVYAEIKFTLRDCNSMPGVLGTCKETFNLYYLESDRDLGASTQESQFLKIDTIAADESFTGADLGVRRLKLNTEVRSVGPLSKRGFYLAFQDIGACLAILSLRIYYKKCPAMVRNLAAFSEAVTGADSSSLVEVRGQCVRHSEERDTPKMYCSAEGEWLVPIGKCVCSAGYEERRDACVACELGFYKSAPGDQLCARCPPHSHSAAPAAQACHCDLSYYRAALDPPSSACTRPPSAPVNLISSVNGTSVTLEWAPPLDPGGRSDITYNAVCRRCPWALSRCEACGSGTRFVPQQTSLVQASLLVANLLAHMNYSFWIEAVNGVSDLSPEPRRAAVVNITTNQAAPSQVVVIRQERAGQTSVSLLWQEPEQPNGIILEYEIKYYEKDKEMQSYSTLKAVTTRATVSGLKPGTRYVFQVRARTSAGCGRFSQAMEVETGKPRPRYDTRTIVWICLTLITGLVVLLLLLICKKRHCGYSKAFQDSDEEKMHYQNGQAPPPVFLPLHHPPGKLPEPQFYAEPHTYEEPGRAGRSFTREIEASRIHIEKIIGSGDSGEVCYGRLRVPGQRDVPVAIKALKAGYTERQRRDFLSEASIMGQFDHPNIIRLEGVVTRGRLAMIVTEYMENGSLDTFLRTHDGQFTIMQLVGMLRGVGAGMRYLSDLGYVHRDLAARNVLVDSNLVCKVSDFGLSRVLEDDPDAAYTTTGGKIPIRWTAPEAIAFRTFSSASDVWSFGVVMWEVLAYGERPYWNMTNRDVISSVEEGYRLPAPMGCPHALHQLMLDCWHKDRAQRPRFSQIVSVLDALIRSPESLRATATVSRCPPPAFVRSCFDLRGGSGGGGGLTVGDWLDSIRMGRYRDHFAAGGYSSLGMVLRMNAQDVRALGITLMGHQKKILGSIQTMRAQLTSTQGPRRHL
To be noted: at 1 µM.

In test [17] the target is T5, Ephrin type-A receptor 8 (Homo sapiens). To be noted: at 10 µM.
In test [18] the target is T6, Ephrin type-B receptor 1 (Homo sapiens) (UniProt P54762).
T6 sequence (whole entry): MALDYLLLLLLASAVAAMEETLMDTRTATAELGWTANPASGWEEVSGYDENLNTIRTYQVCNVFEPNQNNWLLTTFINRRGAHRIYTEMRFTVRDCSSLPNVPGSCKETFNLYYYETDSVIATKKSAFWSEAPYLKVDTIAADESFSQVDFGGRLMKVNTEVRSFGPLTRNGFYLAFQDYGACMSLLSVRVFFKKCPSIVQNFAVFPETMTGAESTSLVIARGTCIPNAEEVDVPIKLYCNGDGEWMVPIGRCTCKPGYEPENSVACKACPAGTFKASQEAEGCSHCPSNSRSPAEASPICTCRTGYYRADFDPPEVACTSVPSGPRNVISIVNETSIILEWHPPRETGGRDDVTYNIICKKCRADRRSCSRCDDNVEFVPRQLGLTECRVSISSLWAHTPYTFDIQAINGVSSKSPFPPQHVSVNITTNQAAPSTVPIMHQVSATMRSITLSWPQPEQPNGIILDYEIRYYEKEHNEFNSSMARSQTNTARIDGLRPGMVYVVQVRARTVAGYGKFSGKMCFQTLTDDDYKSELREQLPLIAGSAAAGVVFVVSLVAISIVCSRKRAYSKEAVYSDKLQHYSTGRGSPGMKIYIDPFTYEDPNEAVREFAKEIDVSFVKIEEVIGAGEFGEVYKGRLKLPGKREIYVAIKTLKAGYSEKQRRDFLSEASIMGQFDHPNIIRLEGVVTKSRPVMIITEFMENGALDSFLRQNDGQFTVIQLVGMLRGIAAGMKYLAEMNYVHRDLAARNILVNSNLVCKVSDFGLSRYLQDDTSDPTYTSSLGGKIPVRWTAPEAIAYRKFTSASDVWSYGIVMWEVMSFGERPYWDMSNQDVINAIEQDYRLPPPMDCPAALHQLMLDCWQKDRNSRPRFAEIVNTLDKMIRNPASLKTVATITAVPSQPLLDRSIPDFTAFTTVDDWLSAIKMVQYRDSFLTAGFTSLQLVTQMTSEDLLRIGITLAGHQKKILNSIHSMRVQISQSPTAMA
To be noted: at 1 µM.

Test [19] addresses Epidermal growth factor receptor (Homo sapiens) (UniProt P00533). Particulars: at 1 µM.
Test [20] shares this target. Particulars: at 10 µM.

Sequence of Ephrin type-A receptor 2 (Homo sapiens) (P29317 whole entry): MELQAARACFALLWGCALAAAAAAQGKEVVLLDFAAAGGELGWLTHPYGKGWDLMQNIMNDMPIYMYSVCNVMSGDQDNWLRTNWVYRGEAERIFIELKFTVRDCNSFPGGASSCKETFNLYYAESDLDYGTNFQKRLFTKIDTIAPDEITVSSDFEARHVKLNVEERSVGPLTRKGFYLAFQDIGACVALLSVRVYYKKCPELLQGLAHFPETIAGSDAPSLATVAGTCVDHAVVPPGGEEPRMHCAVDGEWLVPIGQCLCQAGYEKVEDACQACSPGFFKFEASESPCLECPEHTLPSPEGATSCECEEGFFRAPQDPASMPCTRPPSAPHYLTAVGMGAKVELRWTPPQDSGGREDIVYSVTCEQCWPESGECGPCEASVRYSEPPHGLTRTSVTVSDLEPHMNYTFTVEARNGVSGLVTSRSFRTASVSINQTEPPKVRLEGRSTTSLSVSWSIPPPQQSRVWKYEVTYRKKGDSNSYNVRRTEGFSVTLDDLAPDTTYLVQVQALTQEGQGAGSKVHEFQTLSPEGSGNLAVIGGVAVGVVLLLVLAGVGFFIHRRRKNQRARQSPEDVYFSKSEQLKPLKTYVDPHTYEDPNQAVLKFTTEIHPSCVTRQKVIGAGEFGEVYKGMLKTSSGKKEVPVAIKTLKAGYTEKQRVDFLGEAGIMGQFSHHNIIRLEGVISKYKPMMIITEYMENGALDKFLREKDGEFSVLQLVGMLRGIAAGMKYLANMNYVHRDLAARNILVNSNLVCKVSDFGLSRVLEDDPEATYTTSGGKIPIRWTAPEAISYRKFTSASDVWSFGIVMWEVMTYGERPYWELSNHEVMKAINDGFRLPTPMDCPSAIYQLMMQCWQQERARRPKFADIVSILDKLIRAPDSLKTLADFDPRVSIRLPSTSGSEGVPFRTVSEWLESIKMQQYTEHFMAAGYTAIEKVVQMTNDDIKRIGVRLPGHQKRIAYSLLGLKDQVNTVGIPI
Sequence of Ephrin type-A receptor 5 (Homo sapiens) (P54756 whole entry): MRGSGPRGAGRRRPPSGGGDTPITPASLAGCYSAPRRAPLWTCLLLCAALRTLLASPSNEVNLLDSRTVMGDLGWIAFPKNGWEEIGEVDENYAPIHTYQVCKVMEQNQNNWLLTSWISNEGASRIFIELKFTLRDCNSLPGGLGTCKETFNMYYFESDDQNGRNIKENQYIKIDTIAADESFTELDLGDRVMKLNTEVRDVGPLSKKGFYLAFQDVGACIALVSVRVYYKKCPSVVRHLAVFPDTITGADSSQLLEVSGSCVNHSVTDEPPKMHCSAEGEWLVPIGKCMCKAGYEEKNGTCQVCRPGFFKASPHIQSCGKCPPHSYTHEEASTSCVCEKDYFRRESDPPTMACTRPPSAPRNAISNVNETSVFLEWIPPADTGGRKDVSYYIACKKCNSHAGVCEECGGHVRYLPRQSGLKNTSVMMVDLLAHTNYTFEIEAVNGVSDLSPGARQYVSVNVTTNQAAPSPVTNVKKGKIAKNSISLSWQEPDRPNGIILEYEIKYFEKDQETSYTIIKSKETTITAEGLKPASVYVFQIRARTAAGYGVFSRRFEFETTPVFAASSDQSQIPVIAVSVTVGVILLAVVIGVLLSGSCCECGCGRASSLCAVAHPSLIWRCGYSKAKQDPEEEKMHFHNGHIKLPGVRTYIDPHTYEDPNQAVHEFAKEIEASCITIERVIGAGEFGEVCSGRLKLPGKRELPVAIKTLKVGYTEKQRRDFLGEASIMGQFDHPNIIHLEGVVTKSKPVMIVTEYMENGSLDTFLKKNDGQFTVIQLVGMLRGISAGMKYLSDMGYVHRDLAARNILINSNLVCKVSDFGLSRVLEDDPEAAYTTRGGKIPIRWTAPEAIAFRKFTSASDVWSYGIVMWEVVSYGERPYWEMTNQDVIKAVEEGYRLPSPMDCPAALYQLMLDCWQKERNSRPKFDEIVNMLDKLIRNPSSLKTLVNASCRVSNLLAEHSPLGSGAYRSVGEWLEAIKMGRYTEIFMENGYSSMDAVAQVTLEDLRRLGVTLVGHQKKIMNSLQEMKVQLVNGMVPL
Sequence of Ephrin type-A receptor 7 (Homo sapiens) (Q15375 28-998 limits assumed): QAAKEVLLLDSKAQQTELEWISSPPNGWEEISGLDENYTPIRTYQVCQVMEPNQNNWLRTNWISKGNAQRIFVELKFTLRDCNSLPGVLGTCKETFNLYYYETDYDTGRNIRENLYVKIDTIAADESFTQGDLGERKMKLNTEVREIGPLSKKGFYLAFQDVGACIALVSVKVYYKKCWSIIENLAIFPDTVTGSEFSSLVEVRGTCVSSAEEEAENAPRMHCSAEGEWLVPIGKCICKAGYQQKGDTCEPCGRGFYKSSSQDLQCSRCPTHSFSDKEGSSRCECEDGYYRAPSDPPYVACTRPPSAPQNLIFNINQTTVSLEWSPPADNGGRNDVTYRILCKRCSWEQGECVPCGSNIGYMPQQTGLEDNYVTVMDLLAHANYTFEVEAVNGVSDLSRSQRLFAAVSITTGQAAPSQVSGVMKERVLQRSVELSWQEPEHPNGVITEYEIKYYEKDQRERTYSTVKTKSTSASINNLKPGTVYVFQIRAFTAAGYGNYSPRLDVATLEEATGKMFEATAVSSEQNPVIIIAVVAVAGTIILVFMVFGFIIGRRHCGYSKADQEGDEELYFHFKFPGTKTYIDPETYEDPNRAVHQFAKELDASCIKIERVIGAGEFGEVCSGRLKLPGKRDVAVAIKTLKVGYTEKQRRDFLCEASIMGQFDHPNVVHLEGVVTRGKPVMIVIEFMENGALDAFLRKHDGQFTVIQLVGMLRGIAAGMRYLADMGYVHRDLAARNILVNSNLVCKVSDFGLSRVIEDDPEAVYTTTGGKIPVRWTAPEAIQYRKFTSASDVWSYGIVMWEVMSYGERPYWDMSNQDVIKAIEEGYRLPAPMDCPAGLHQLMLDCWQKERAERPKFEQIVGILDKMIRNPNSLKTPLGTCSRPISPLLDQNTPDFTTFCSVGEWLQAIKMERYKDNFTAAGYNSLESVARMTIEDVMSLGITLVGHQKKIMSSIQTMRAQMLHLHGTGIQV
Sequence of Ephrin type-A receptor 4 (Homo sapiens) (P54764 whole entry): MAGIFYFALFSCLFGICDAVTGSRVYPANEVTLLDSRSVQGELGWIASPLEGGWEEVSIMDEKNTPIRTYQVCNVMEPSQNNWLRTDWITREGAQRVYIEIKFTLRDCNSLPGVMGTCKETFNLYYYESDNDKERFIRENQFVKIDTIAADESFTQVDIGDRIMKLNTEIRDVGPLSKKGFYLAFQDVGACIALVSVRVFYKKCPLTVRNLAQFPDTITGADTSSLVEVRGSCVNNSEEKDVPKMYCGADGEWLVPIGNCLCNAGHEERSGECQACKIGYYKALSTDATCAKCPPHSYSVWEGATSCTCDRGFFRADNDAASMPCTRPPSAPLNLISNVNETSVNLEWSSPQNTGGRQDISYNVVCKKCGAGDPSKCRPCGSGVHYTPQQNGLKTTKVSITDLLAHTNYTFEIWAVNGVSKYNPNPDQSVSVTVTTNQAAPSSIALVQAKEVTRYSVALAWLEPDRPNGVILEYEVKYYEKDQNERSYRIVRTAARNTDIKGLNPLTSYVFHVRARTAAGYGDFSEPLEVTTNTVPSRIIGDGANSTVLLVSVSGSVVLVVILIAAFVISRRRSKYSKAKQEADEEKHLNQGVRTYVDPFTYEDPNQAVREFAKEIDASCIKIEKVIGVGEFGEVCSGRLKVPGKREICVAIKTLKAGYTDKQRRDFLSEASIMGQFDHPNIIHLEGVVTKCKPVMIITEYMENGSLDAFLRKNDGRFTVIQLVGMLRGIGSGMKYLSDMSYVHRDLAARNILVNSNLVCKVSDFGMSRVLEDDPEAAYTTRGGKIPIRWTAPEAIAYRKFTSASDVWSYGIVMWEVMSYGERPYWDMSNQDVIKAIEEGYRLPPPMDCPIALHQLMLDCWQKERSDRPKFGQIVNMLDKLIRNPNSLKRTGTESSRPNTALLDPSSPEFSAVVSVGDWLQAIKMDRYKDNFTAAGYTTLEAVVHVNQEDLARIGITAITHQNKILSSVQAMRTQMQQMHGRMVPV

Take `COc1cccc(-c2cc(=O)c3ccccc3o2)c1N`: the residual activity in [1] worked out at 70%; in test [2] it was 100%; in [3], 94%; in test [4], 99%; in test [5], 92%; in test [6] it was 97%. Further, the residual activity in test [7] worked out at 117%; in [8], 110%; in [9], 108%; in test [10], 109%; in [11] it was 108%; in [12] it was 118%. Also, the residual activity in [13] was determined as 96%; in test [14], 98%; in test [15], 97%; in test [16], 105%; in test [17], 104%; in [18] it was 118%.
As to `Nc1nc(Nc2ccc(S(N)(=O)=O)cc2)nn1C(=S)Nc1c(F)cccc1F`, the residual activity in [1] is 4%; in [2], 49%; in [3], -1%; in [4], 1%; in test [5] it was 3%; in [6] it was 13%. The residual activity in [7] was -2%; in [8], 65%; in test [9] it was 23%; in test [10], 97%; in [11], 86%; in test [12] it was 59%. The residual activity in [13] is 11%; in [14], 3%; in test [15], -2%; in test [16], 76%; in test [17] it was 24%; in [18], 1%.
As to `CC(C)n1cnc2c(NCc3ccccc3)nc(NCCCO)nc21`, the residual activity in test [1] is 134%; in [2], 99%; in test [3] it was 89%; in test [19] it was -1%; in [20], -2%; in [4], 99%. Further, the residual activity in [5] is 91%; in test [6] it was 102%; in [7], 112%; in test [8], 101%; in [9] it was 101%; in test [10] it was 109%. Also, the residual activity was 104% in test [11]; 96% in test [12]; 84% in test [13]; 84% in [14]; 78% in test [15]; 97% in [16]. The figures for the residual activity in [17] and in test [18] were 94% and 93%, respectively.
